Data as given in the supplement of paper PMC12494721.
Structures can show the parent of a compound that is named as a salt.

System: Ruminococcus gnavus DSM 108212
Assay: fold change of 2-Phenylethylamine concentration vs plate DMSO controls (fold change (ratio)); higher = more amine produced, active = hit call of the paper (significant change in both replicates, either direction)
Conditions: incubation time: 27 h, anaerobic, 37 °C;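 for the amine columns active = adjusted P below 0.05 in both replicates with a change the same way and a mean fold change under 0.8 or over 1.25; inactive = the rest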
In short: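 Each value is the fold change relative to DMSO-only wells on the same plate. Four gut bacterial strains were grown anaerobically in mGAM at 37 °C for 27 h in 80 µL wells, starting at OD 0.1 before a 1:1 dilution, with compounds at 20 µM final (sweeteners 50 µM). Whole cultures were extracted with cold acetonitrile/methanol containing 0.1% formic acid, centrifuged, and amines were quantified by LC–triple-quadrupole MS (dynamic MRM) against external calibration curves with within-batch drift correction. Values are means of 2 biological replicates.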

Row | Structure (SMILES) | fold change of 2-Phenylethylamine concentration
1 | CC(=O)S[C@@H]1CC2=CC(=O)CC[C@]2(C)[C@H]2CC[C@@]3(C)[C@@H](CC[C@@]34CCC(=O)O4)[C@H]12 [Spironolactone] (20 µM) | 1.01 (inactive)
2 | COC(=O)C1=C(C)NC(C)=C(C(=O)OCCN2CCN(C(c3ccccc3)c3ccccc3)CC2)C1c1cccc([N+](=O)[O-])c1 (configuration not stated) [Manidipine Dihydrochloride] (20 µM) | 0.9 (inactive)
3 | CC(=O)NS(=O)(=O)c1ccc(NC(=O)c2ccccc2C(=O)O)cc1 [Phthalylsulfacetamide] (20 µM) | 1.02 (inactive)
4 | CN(C/C=C/C#CC(C)(C)C)Cc1cccc2ccccc12 [Terbinafine] (20 µM) | 1.02 (inactive)
5 | Nc1nc2[nH]cnc2c(=S)[nH]1 [Tioguanine] (20 µM) | 0.998 (inactive)
6 | CC(=O)OCC(=O)[C@@]12N=C(C)O[C@@H]1C[C@H]1[C@@H]3CCC4=CC(=O)C=C[C@]4(C)[C@H]3[C@@H](O)C[C@@]12C [Deflazacort] (20 µM) | 1.1 (inactive)
7 | CCCCOCCOCCOCc1cc2c(cc1CCC)OCO2 [Piperonyl butoxide] (20 µM) | 1.17 (inactive)
8 | O=C(Cn1ccnc1[N+](=O)[O-])NCCO [Etanidazole] (20 µM) | 1.83 (active)
9 | CCN(CC)CCNC(=O)c1cc(Cl)c(N)cc1OC [Metoclopramide monohydrochloride] (20 µM) | 1 (inactive)
10 | CCN(CC)CCNC(C(=O)OCCC(C)C)c1ccccc1 (configuration not stated) [Camylofine chlorhydrate] (20 µM) | 0.94 (inactive)
11 | Cc1cc(C)nc(NS(=O)(=O)c2ccc(N)cc2)n1 [Sulfamethazine sodium salt] (20 µM) | 1.07 (inactive)
12 | C/C(O)=C(\C#N)C(=O)Nc1ccc(C(F)(F)F)cc1 [Teriflunomide] (20 µM) | 1.04 (inactive)
13 | NC[C@@H]1O[C@@H](O[C@H]2[C@H](O)[C@@H](O[C@H]3O[C@H](CO)[C@@H](O)[C@H](N)[C@H]3O)[C@H](N)C[C@@H]2N)[C@@H](O)[C@H](O)[C@H]1O [Kanamycin A sulfate] (20 µM) | 1.03 (inactive)
14 | CN[C@@H]1[C@H](O)[C@H](NC)[C@H]2O[C@@]3(O)C(=O)C[C@@H](C)O[C@H]3O[C@@H]2[C@H]1O [Spectinomycin dihydrochloride] (20 µM) | 0.991 (inactive)
15 | CCOC(=O)c1ccc(C#Cc2ccc3c(c2)C(C)(C)CCS3)nc1 [Tazarotene] (20 µM) | 1.22 (inactive)
16 | CCCOc1ccc2[nH]c(NC(=O)OC)nc2c1 [Oxibendazol] (20 µM) | 0.996 (inactive)
17 | CCN(CCCc1ccccc1)CCCc1ccccc1 [Alverine citrate salt] (20 µM) | 0.782 (inactive)
18 | CO[C@@H]1[C@@H](OC(N)=O)[C@@H](O)[C@H](Oc2ccc3c(O)c(NC(=O)c4ccc(O)c(CC=C(C)C)c4)c(=O)oc3c2C)OC1(C)C [Novobiocin sodium salt] (20 µM) | 0.208 (active)
19 | CCOC(N)=O [Urethane] (20 µM) | 0.926 (inactive)
20 | CCN1CCN(C(=O)N[C@@H](C(=O)N[C@@H]2C(=O)N3[C@@H]2SC(C)(C)[C@@H]3C(=O)O)c2ccccc2)C(=O)C1=O [Piperacillin sodium salt] (20 µM) | 0.0313 (active)
21 | CC1CCc2cc(F)cc3c(=O)c(C(=O)O)cn1c23 (configuration not stated) [Flumequine] (20 µM) | 0.952 (inactive)
22 | CO/N=C1\CN(c2nc3c(cc2F)c(=O)c(C(=O)O)cn3C2CC2)CC1CN (configuration not stated) [Gemifloxacin mesylate] (20 µM) | 0.159 (active)
23 | C=CCOc1ccc(CC(=O)O)cc1Cl [Alclofenac] (20 µM) | 1.09 (inactive)
24 | C[C@]12CC[C@H]3[C@@H](CCC4=CC(=O)CC[C@@]43C)[C@@H]1CC[C@@H]2C(=O)CO [Deoxycorticosterone] (20 µM) | 1.06 (inactive)
25 | CCCC(CCC)C(=O)O[C@H]1C[C@H]2CC[C@@H](C1)[N+]2(C)C [Anisotropine Methylbromide] (20 µM) | 1.06 (inactive)
26 | Cc1cn(-c2cc(NC(=O)c3ccc(C)c(Nc4nccc(-c5cccnc5)n4)c3)cc(C(F)(F)F)c2)cn1 [Nilotinib] (20 µM) | 0.897 (inactive)
27 | OCCN1CCN(CC/C=C2/c3ccccc3Sc3ccc(C(F)(F)F)cc32)CC1 [Flupentixol dihydrochloride cis-(Z)] (20 µM) | 1.06 (inactive)
